The results in this text go back to PubChem BioAssay (NCATS).

Where “and” joins values, the source holds several entries; their conditions need not be identical. Equal values may be shown once. Records with an inconclusive call do not appear. Where a structure was tested more than once in an assay, its records may differ in their call. A number with no mark means an inactive call. Calls of active or inactive are those of the source. Calls come from the whole dose curve; as a rule, active = well fitted inhibition curve with a large enough effect; inconclusive = small, poorly fitted or top-dose-only effect; inactive = flat fitted curve, though single readings scatter.
% is set by controls: 0 for no effect and ±100 for the full control effect; potency is the fitted concentration of half-maximal effect.

The first experiment can be described thus: Drug repurposing screens with cells derived from glioblastoma tumor samples (AID 1345199). Note: nearly all actives have a fitted effect of over 40% in size. The following applies: GBM patient neurospheres viability, ATP luminescence, 48 h; at 45.9 µM (top of the series); tumour line D. Summed up: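 Primary testing used CD133+ neurospheres from four GBM patients, seven concentrations, 48 h exposure and ATP-based viability; confirmation added three slower-growing patient lines.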
As for `CNC(=O)[C@H](Cc1c[nH]c2ccccc12)NC(=O)[C@@H](CC(=O)NO)CC(C)C`, the activity, negative = cell killing was -19.3%.

Regarding `C/C(=C\C(=O)OCCCCCCCCC(=O)O)C[C@@H]1OC[C@H](C[C@@H]2O[C@H]2[C@@H](C)[C@H](C)O)[C@@H](O)[C@H]1O`, the activity, negative = cell killing is -9.28%.

With `C=CCN1CCCC1CNC(=O)c1cc(S(N)(=O)=O)cc(OC)c1OC` (stereo unspecified), the activity, negative = cell killing was -19.4%.

Take `CCN(CC)CCOc1ccccc1OC`: the activity, negative = cell killing is -13.8%.

Turning to `Cc1c(Cl)cccc1Nc1ncccc1C(=O)O`, the activity, negative = cell killing was -17%.

With `CO[C@H]1C[C@@H]2CC[C@@H](C)[C@@](O)(O2)C(=O)C(=O)N2CCCC[C@H]2C(=O)O[C@H]([C@H](C)C[C@@H]2CC[C@@H](OC(=O)C(C)(CO)CO)[C@H](OC)C2)CC(=O)[C@H](C)/C=C(\C)[C@@H](O)[C@@H](OC)C(=O)[C@H](C)C[C@H](C)/C=C/C=C/C=C/1C`, the activity, negative = cell killing is -16%.

For `O=C(OCc1ccccc1)c1ccc(O)cc1`, the activity, negative = cell killing is -12.6%.

As to `Oc1cc(O)cc(O)c1`, the activity, negative = cell killing was -12.8%.

On to `COc1ccc(C[C@H](C)NC[C@@H](O)c2ccc(O)c(NC=O)c2)cc1`, for which the activity, negative = cell killing was -10.9%.

As to `CC1CC(OC(=O)C(O)c2ccccc2)CC(C)(C)C1` (stereo unspecified), the activity, negative = cell killing was 6.83%.

For `CC(C)(C)NCC(O)c1ccc(O)c(CO)n1` (stereo unspecified), the activity, negative = cell killing was 7.95%.

Take `CC1=C(/C=C/C(C)=C/C=C/C(C)=C/C(=O)Oc2c(C)c(C)c3c(c2C)CC[C@@](C)(CCC[C@H](C)CCC[C@H](C)CCCC(C)C)O3)C(C)(C)CCC1`: the activity, negative = cell killing was -2.61%.

For the compound `CC(=O)Oc1cccc2c1C(=O)c1c(OC(C)=O)cc(C(=O)O)cc1C2=O`, the activity, negative = cell killing is -16.7%.

Staying with this experiment, now noted: GBM patient neurospheres viability, ATP luminescence, 48 h; at 46.1 µM (top of the series); tumour line C.
With `N[C@@H](Cc1cc(I)c(Oc2ccc(O)c(I)c2)c(I)c1)C(=O)O`, the activity, negative = cell killing is -18.1%.

With `CNC(=O)[C@H](Cc1c[nH]c2ccccc12)NC(=O)[C@@H](CC(=O)NO)CC(C)C`, the activity, negative = cell killing was -23.8%.

`Cc1c(N)nc([C@H](CC(N)=O)NC[C@H](N)C(N)=O)nc1C(=O)N[C@H](C(=O)N[C@H](C)[C@@H](O)[C@H](C)C(=O)N[C@H](C(=O)NCCc1nc(-c2nc(C(=O)NCCCCN=C(N)N)cs2)cs1)[C@@H](C)O)[C@@H](O[C@@H]1O[C@@H](CO)[C@@H](O)[C@H](O)[C@@H]1O[C@H]1O[C@H](CO)[C@@H](O)[C@H](OC(N)=O)[C@@H]1O)c1cnc[nH]1`: the activity, negative = cell killing was -15.4%.

`O=C(Nc1ccc(O)cc1)c1ccccc1O`: the activity, negative = cell killing was -27.7%.

For the compound `C/C(=C\C(=O)OCCCCCCCCC(=O)O)C[C@@H]1OC[C@H](C[C@@H]2O[C@H]2[C@@H](C)[C@H](C)O)[C@@H](O)[C@H]1O`, the activity, negative = cell killing was -21.4%.

Turning to `CCN(CC)CCOc1ccccc1OC`, the activity, negative = cell killing was -28.2%.

For `CN(C)CCOc1ccc(/C(=C(/CCCl)c2ccccc2)c2ccccc2)cc1`, the activity, negative = cell killing is -18.9%.

Turning to `C[C@]12CC[C@@H]3c4ccc(OC(=O)c5ccccc5)cc4CC[C@H]3[C@@H]1CC[C@@H]2O`, the activity, negative = cell killing was -17.8%.

As to `CO[C@H]1C[C@@H]2CC[C@@H](C)[C@@](O)(O2)C(=O)C(=O)N2CCCC[C@H]2C(=O)O[C@H]([C@H](C)C[C@@H]2CC[C@@H](OC(=O)C(C)(CO)CO)[C@H](OC)C2)CC(=O)[C@H](C)/C=C(\C)[C@@H](O)[C@@H](OC)C(=O)[C@H](C)C[C@H](C)/C=C/C=C/C=C/1C`, the activity, negative = cell killing was -22.5%.

On to `O=C(OCc1ccccc1)c1ccc(O)cc1`, for which the activity, negative = cell killing is 10.4%.

Regarding `O=C1c2ccccc2C(=O)c2c1ccc(O)c2O`, the activity, negative = cell killing is -2.45%.

In the case of `Oc1cc(O)cc(O)c1`, the activity, negative = cell killing is -10.5%.

With `COc1ccc(C[C@H](C)NC[C@@H](O)c2ccc(O)c(NC=O)c2)cc1`, the activity, negative = cell killing was -28.7%.

As to `C=C1[C@H](CO)[C@@H](O)C[C@@H]1n1cnc2c(=O)[nH]c(N)nc21`, the activity, negative = cell killing was -24%.

For the compound `CC1CC(OC(=O)C(O)c2ccccc2)CC(C)(C)C1` (stereo unspecified), the activity, negative = cell killing was -12.1%.

In the case of `CCN(CC)CCOCCOC(=O)C(CC)(CC)c1ccccc1`, the activity, negative = cell killing was -23.4%.

Consider `Nc1nc(NC2CC2)c2ncn([C@@H]3C=C[C@@H](CO)C3)c2n1`, for which the activity, negative = cell killing was -22.1%.

With `CC(C)(C)NCC(O)c1ccc(O)c(CO)n1` (stereo unspecified), the activity, negative = cell killing was -15%.

For the compound `CCCCCCCCCC(=O)NO`, the activity, negative = cell killing was -21.2% and 7.01%.

For `C=C1CC[C@H](O)CC1=C/C=C1\CCC[C@]2(C)[C@@H]([C@H](C)/C=C/[C@H](C)C(C)C)CC[C@@H]12`, the activity, negative = cell killing is 6.83%.

The experiment is the same for the next values; noted with them: GBM patient neurospheres viability, ATP luminescence, 48 h; tumour line A.
Take `CN(C)CCCSc1ccccc1NC(=O)/C=C/c1ccccc1`: the Potency was 10 µM (active).

As for `N[C@@H](Cc1cc(I)c(Oc2ccc(O)c(I)c2)c(I)c1)C(=O)O`, the Potency was 11.2 µM (active).

For the compound `CC(C)=CCC/C(C)=C/CC/C(C)=C/CC/C(C)=C/CC1=C(C)C(=O)c2ccccc2C1=O`, the Potency is 10 µM (active).

As to `CCOC(=O)C1=C(COCCN)NC(C)=C(C(=O)OC)C1c1ccccc1Cl` (stereo unspecified), the Potency was 11.2 µM (active).

In the case of `C=CCN1CCCC1CNC(=O)c1cc(S(N)(=O)=O)cc(OC)c1OC` (stereo unspecified), the Potency is 35.5 µM (active).

As for `CN(C)CCOc1ccc(/C(=C(/CCCl)c2ccccc2)c2ccccc2)cc1`, the Potency is 8.91 µM (active).

For `C[C@]12CC[C@@H]3c4ccc(OC(=O)c5ccccc5)cc4CC[C@H]3[C@@H]1CC[C@@H]2O`, the Potency was 11.2 µM (active).

Take `COc1ccc(C[C@H](C)NC[C@@H](O)c2ccc(O)c(NC=O)c2)cc1`: the Potency was 17.8 µM (active).

As for `COc1ccc2c(c1)N(C[C@H](C)CN(C)C)c1ccccc1S2`, the Potency was 4.47 µM (active).

Take `CCN(CC)CCOCCOC(=O)C(CC)(CC)c1ccccc1`: the Potency was 1.41 µM (active).

As to `Nc1nc(NC2CC2)c2ncn([C@@H]3C=C[C@@H](CO)C3)c2n1`, the Potency was 35.5 µM (active).

As to `C=C1CC[C@H](O)CC1=C/C=C1\CCC[C@]2(C)[C@@H]([C@H](C)/C=C/[C@H](C)C(C)C)CC[C@@H]12`, the Potency is 10 µM (active).

Take `CC1=C(/C=C/C(C)=C/C=C/C(C)=C/C(=O)Oc2c(C)c(C)c3c(c2C)CC[C@@](C)(CCC[C@H](C)CCC[C@H](C)CCCC(C)C)O3)C(C)(C)CCC1`: the Potency is 25.1 µM (active).
